# Records with an inconclusive call do not appear. A call without a number means that no potency is given here. Unmarked numbers belong to inactive results. The source made the active and inactive calls. Unless noted, calls come from the whole dose curve; as a rule, active = well fitted curve in the direction sought with a large enough effect in the repeat runs; inconclusive = weak or mixed curves; inactive = no such curve, though single readings can be large; an effect the other way counts as inactive or inconclusive.
# Experiments:
# [1] = target: Aryl hydrocarbon receptor (Homo sapiens) (UniProt P35869); assay: qHTS assay to identify small molecule that activate the aryl hydrocarbon receptor (AhR) signaling pathway (AID 743085);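 note: HG2L7.5c1 human HepG2 liver cells with stably integrated DRE-driven firefly reporter; series mostly up to about 70 µM; nearly all actives have a fitted effect of over 15% in size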
# In short: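 HepG2 cells (HG2L7.5c1) stably carrying a firefly luciferase reporter driven by 20 dioxin responsive elements were exposed to compound for 24 h at 37C after a 5 h settling period; luminescence rise (ONE-Glo) indicated activation.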
# [2] = target: Peroxisome proliferator-activated receptor gamma (Homo sapiens) (UniProt P37231); assay: qHTS assay to identify small molecule agonists of the peroxisome proliferator-activated receptor gamma (PPARg) signaling pathway (AID 743094; active = well fitted activation curve with a large enough effect in the signal ratio in the repeat runs, not every such curve was filed as active; the % refers to the signal ratio)
# In short: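 HEK293H PPARg-bla cells, 5 h settle at 37C/5% CO2; compound (DMSO) 17 h, 37C; B/G FRET substrate 1 h RT; fluorescence intensity read-out. qHTS format.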
# [3] = qHTS assay to identify small molecule antagonists of the peroxisome proliferator-activated receptor gamma (PPARg) signaling pathway - cell viability counter screen (AID 743194); conditions: Potency: co-treated with 50 nM rosiglitazone; note: nearly all actives have a fitted effect of over 55% in size
# In short: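 Viability was measured as CellTiter-Glo luminescence in GeneBLAzer PPARg UAS-bla HEK293H cells. These cells had been exposed 17 h at 37 C to compounds together with rosiglitazone at 50 nM final, with the beta-lactamase readout taken in the same wells.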
# [4] = qHTS assay for small molecule agonists of the antioxidant response element (ARE) signaling pathway (AID 743202; active = well fitted activation curve with a large enough effect in the signal ratio in the repeat runs, not every such curve was filed as active; the % refers to the signal ratio; note: potency is the fitted concentration of half-maximal effect)
# In short: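 After 16 hours of compound treatment at 37 C, HepG2 cells with a stably integrated ARE-driven beta-lactamase reporter were loaded 2 hours at room temperature with LiveBLAzer B/G FRET substrate and fluorescence intensity measured.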
# [5] = qHTS assay for small molecule agonists of the antioxidant response element (ARE) signaling pathway - cell viability counter screen (AID 743203; calls by dose curve; note: nearly all actives have a fitted effect of over 55% in size)
# In short: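 Luminescence read-out (CellTiter-Glo, 30 min at room temperature) measured cell viability in the same wells as the ARE beta-lactamase reporter. HepG2 ARE-bla cells were treated with compounds for 16 hrs at 37C/5% CO2.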
# [6] = qHTS assay for small molecule activators of the heat shock response signaling pathway - cell viability counter screen (AID 743209); note: nearly all actives have a fitted effect of over 50% in size
# In short: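 HSE-bla HeLa; 1500 cells/well; overnight 37 C, 5% CO2; compound 5 h 37 C; LiveBLAzer B/G substrate 2.5 h RT; CellTiter-Glo 30 min RT; luminescence.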
# [7] = qHTS assay for small molecule activators of the heat shock response signaling pathway (AID 743210; active = well fitted activation curve with a large enough effect in the signal ratio in the repeat runs, with a control signal flat, not every such curve was filed as active; the % refers to the signal ratio; note: series mostly up to about 63 µM)
# In short: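 Compound exposure lasted 5 h at 37 C in HeLa cells carrying a heat-shock-element-driven beta-lactamase reporter. Read-out: fluorescence intensity after 2.5 h room-temperature loading with LiveBLAzer B/G FRET substrate.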
# [8] = qHTS assay to identify small molecule agonists of the peroxisome proliferator-activated receptor delta (PPARd) signaling pathway - cell viability counter screen (AID 743211); note: nearly all actives have a fitted effect of over 55% in size
# In short: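 PPARd-bla HEK293H cells (UAS-beta-lactamase reporter) were treated with compounds for 17 h at 37 C. Viability was then read in the same wells by CellTiter-Glo luminescence after 30 min at room temperature.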
# [9] = target: Peroxisome proliferator-activated receptor delta (Homo sapiens) (UniProt Q03181); assay: qHTS assay to identify small molecule agonists of the peroxisome proliferator-activated receptor delta (PPARd) signaling pathway (AID 743212; calls by dose curve)
# In short: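 Beta-lactamase reporter readout: a ratiometric FRET signal from the LiveBLAzer substrate after 2 h at room temperature. Compound exposure at 37 °C in PPARδ-bla HEK293H cells driven by an upstream activator sequence.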
# [10] = qHTS assay to identify small molecule antagonists of the peroxisome proliferator-activated receptor delta (PPARd) signaling pathway - cell viability counter screen (AID 743213); note: nearly all actives have a fitted effect of over 50% in size
# In short: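 Agonist-stimulated (L165041, 300 nM final) HEK293H PPARd UAS-bla cells are exposed to compounds for 17 h at 37 C, and ATP-based luminescence (CellTiter-Glo) from the same wells reports cytotoxicity.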
# [11] = target: Peroxisome proliferator-activated receptor delta (Homo sapiens) (UniProt Q03181); assay: qHTS assay to identify small molecule antagonists of the peroxisome proliferator-activated receptor delta (PPARd) signaling pathway (AID 743215; active = well fitted inhibition curve with a large enough effect in the signal ratio in the repeat runs, not every such curve was filed as active; the % refers to the signal ratio; note: series mostly up to about 62 µM)
# In short: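 HEK293H GeneBLAzer PPARd UAS-bla reporter cells; cpd + L165041 300 nM final, 17 h 37 C; LiveBLAzer B/G FRET substrate 2 h RT; fluorescence intensity read-out. Antagonist mode.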
# [12] = qHTS assay to identify small molecule agonists of the farnesoid-X-receptor (FXR) signaling pathway - cell viability counter screen (AID 743218); note: nearly all actives have a fitted effect of over 45% in size
# In short: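 Luminescence from CellTiter-Glo, read after 30 min at RT, reports viability of GeneBLAzer FXR-UAS-bla HEK 293T cells treated 16 h with compounds in the wells used for the beta-lactamase reporter.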
# [13] = qHTS assay to identify small molecule agonists of the vitamin D receptor (VDR) signaling pathway - cell viability counter screen (AID 743224); note: series mostly up to about 63 µM; nearly all actives have a fitted effect of over 50% in size
# In short: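 Cytotoxicity counter screen: VDR-bla cells, 16 h compound exposure at 37C, 5% CO2; CellTiter-Glo luminescence, 30 min RT, same wells as bla read.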
# [14] = qHTS assay to identify small molecule that activate the aryl hydrocarbon receptor (AhR) signaling pathway - cell viability counter screen (AID 743086);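 note: HepG2 liver cells carrying the AhR DRE luciferase reporter; series mostly up to about 70 µM; nearly all actives have a fitted effect of over 45% in size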
# In short: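 Cytotoxicity counter screen: CellTiter-Fluor signal (30 min, 37 C) in 4000 HepG2 cells/well carrying the DRE-luciferase reporter, following 24 h compound exposure at 37 C.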
# [15] = target: Peroxisome proliferator-activated receptor gamma (Homo sapiens) (UniProt P37231); assay: qHTS assay to identify small molecule antagonists of the peroxisome proliferator-activated receptor gamma (PPARg) signaling pathway (AID 743191; calls by dose curve; note: series mostly up to about 63 µM; nearly all actives have a fitted effect of over 30% in size)
# In short: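 Beta-lactamase reporter under UAS control in HEK293H PPARg-bla cells; compound treatment 17 h at 37C. Read-out: fluorescence intensity after 1 h room-temperature incubation with LiveBLAzer B/G FRET substrate.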
# [16] = target: Bile acid receptor (Homo sapiens) (UniProt Q96RI1); assay: qHTS assay to identify small molecule antagonists of the farnesoid-X-receptor (FXR) signaling pathway (AID 743217; active = well fitted inhibition curve with a large enough effect in the signal ratio in the repeat runs, not every such curve was filed as active; the % refers to the signal ratio)
# In short: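 Read-out: beta-lactamase FRET fluorescence (LiveBLAzer B/G substrate, 2 h, room temperature) in GeneBLAzer FXR-UAS-bla HEK 293T cells. Compounds were co-dosed with 50 uM chenodeoxycholic acid (final) and incubated 16 h at 37 °C.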
# [17] = target: Bile acid receptor (Homo sapiens) (UniProt Q96RI1); assay: qHTS assay to identify small molecule agonists of the farnesoid-X-receptor (FXR) signaling pathway (AID 743220; active = well fitted activation curve with a large enough effect in the signal ratio in the repeat runs, not every such curve was filed as active; the % refers to the signal ratio)
# In short: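 FXR-UAS-bla HEK 293T cells carrying a UAS-driven beta-lactamase reporter were plated for 5 h at 37C/5% CO2, then exposed to DMSO-dissolved Tox21 10K compounds for 16 h at 37C. A LiveBLAzer B/G FRET substrate was loaded for 2 h at room temperature before fluorescence reading.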
# [18] = qHTS assay to identify small molecule antagonists of the farnesoid-X-receptor (FXR) signaling pathway - cell viability counter screen (AID 743221; active = well fitted cell-killing curve with a large enough effect in the repeat runs, not every such curve was filed as active; note: nearly all actives have a fitted effect of over 50% in size)
# In short: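 FXR-UAS-bla HEK 293T cells were treated with test compounds plus chenodeoxycholic acid (50 uM final) for 16 h at 37 C. Cell viability in the same wells was then read as CellTiter-Glo luminescence after 30 min at room temperature.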
# [19] = target: Vitamin D3 receptor (Homo sapiens) (UniProt P11473); assay: qHTS assay to identify small molecule agonists of the vitamin D receptor (VDR) signaling pathway (AID 743222; calls by dose curve)
# In short: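 Beta-lactamase reporter readout (LiveBLAzer B/G FRET, 2 h RT) in VDR-bla cells after 16 h compound treatment at 37C, 5% CO2; cells pre-incubated 4 h before pin transfer of DMSO solutions.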
# [20] = target: Vitamin D3 receptor (Homo sapiens) (UniProt P11473); assay: qHTS assay to identify small molecule antagonists of the vitamin D receptor (VDR) signaling pathway (AID 743223; active = well fitted inhibition curve with a large enough effect in the signal ratio in the repeat runs, not every such curve was filed as active; the % refers to the signal ratio)
# In short: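 VDR-bla cells were plated, incubated 4 h at 37C, then given compound and 1alpha,25-dihydroxyvitamin D3 (3 nM final). After 16 h at 37C, LiveBLAzer B/G FRET substrate was added for 2 h at room temperature and fluorescence read.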
# Sequence of Peroxisome proliferator-activated receptor gamma (Homo sapiens) (P37231 whole entry, looked up): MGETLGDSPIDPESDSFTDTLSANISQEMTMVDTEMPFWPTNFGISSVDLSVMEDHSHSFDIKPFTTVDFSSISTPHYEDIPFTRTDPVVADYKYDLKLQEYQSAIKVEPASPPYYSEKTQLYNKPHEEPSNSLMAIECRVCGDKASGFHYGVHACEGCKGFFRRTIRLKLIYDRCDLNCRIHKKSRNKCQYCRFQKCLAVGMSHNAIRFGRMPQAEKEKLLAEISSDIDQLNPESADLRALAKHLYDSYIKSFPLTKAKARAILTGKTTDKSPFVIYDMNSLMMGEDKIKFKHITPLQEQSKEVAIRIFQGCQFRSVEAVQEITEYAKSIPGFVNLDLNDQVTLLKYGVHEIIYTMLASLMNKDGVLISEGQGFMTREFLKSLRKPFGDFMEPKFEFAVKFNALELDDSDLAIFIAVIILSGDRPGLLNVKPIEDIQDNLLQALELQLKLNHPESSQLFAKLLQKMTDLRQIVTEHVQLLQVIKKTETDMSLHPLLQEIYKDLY
# Sequence of Bile acid receptor (Homo sapiens) (Q96RI1 whole entry, looked up): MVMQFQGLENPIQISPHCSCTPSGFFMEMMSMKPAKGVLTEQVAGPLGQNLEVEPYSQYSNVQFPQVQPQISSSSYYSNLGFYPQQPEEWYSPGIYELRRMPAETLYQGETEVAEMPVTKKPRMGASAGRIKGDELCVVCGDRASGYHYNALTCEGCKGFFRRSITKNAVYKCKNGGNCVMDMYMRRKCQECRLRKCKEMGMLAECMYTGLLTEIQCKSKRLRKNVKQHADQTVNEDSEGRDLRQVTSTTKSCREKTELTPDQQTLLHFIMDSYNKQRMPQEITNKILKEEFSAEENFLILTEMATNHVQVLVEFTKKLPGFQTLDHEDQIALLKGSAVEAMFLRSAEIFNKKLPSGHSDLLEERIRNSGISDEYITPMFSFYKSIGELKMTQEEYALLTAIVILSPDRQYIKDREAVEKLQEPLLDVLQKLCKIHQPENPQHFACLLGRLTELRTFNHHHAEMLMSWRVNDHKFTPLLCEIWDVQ
# Sequence of Peroxisome proliferator-activated receptor delta (Homo sapiens) (Q03181 whole entry, looked up): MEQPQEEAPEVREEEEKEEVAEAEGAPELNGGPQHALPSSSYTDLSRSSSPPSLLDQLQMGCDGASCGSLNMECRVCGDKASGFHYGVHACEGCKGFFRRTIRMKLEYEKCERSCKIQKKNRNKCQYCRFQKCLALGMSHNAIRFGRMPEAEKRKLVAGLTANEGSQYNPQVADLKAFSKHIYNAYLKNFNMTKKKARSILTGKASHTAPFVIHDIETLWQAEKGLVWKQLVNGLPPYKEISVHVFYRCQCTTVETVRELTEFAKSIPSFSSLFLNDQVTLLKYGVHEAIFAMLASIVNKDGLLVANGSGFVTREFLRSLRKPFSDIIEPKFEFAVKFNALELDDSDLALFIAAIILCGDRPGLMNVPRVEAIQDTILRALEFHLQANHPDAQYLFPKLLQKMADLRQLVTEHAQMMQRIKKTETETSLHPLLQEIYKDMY
# Sequence of Aryl hydrocarbon receptor (Homo sapiens) (P35869 whole entry, looked up): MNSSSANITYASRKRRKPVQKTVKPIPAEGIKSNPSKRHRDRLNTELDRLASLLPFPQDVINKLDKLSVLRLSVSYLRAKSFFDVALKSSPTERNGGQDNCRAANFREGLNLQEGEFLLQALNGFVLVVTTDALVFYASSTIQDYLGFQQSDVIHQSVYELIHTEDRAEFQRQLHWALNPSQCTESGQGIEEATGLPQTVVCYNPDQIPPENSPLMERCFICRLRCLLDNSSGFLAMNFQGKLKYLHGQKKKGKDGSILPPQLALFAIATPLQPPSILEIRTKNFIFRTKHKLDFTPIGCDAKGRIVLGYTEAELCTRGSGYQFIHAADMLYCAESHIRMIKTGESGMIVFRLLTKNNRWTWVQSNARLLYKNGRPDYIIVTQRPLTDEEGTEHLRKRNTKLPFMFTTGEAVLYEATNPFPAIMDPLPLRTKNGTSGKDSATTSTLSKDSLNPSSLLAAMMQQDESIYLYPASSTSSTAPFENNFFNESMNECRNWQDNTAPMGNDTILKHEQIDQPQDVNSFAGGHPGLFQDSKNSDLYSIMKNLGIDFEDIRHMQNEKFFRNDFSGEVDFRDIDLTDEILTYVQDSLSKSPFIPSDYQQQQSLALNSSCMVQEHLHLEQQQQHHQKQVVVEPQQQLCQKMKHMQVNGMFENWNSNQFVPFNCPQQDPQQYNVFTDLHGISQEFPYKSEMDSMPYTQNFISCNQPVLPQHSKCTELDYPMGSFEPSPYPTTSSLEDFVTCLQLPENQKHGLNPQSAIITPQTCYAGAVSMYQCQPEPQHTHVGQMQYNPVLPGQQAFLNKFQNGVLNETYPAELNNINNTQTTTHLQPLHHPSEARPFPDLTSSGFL
# Sequence of Vitamin D3 receptor (Homo sapiens) (P11473 whole entry, looked up): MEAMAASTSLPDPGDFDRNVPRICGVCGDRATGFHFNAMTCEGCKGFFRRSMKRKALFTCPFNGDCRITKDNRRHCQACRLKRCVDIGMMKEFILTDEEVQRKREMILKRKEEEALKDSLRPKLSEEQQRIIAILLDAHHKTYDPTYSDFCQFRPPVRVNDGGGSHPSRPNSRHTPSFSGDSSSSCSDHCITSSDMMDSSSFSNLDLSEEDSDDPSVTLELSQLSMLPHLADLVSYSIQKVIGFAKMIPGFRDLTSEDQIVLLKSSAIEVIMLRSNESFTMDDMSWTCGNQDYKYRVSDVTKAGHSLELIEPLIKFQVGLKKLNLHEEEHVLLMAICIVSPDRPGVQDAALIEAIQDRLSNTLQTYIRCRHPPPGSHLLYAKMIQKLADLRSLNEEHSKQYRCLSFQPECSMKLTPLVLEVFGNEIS
smiles,measurement,setting,value
BrCCc1ccccc1,Potency,[1],inactive
same,outcome,[2],inactive
same,Potency,[3],inactive
same,Potency,[4],inactive
same,Potency,[5],inactive
same,Potency,[6],inactive
same,Potency,[7],inactive
same,Potency,[8],inactive
same,outcome,[9],inactive
same,Potency,[10],inactive
same,Potency,[11],inactive
same,Potency,[12],inactive
same,Potency,[13],inactive
NNC(N)=O,Potency,[14],inactive
same,outcome,[2],inactive
same,Potency,[15],inactive
same,Potency,[3],inactive
same,Potency,[4],inactive
same,Potency,[5],inactive
same,Potency,[6],inactive
same,Potency,[7],inactive
same,Potency,[8],inactive
same,outcome,[9],inactive
same,Potency,[10],inactive
same,Potency,[11],inactive
same,outcome,[16],inactive
same,Potency,[12],inactive
same,outcome,[17],inactive
same,Potency,[18],inactive
same,outcome,[19],inactive
same,Potency,[13],inactive
COC(=O)c1ccccc1CS(=O)(=O)NC(=O)Nc1nc(OC)cc(OC)n1,Potency,[1],inactive
same,outcome,[2],inactive
same,Potency,[15],inactive
same,Potency,[4],inactive
same,Potency,[5],inactive
same,Potency,[6],inactive
same,Potency,[7],inactive
same,Potency,[8],inactive
same,outcome,[9],inactive
same,Potency,[10],inactive
same,Potency,[11],inactive
same,outcome,[16],inactive
same,Potency,[12],inactive
same,outcome,[17],inactive
same,Potency,[18],inactive
same,outcome,[19],inactive
same,outcome,[20],inactive
same,Potency,[13],inactive
O=C(Cl)/C=C/C(=O)Cl,Potency,[1],inactive
same,Potency,[4],22 µM (active)
same,Potency,[5],inactive
same,Potency,[6],inactive
same,Potency,[7],inactive
same,Potency,[8],inactive
same,outcome,[9],inactive
same,Potency,[10],inactive
same,Potency,[11],inactive
same,outcome,[16],inactive
same,Potency,[12],inactive
same,outcome,[17],inactive
same,Potency,[18],inactive
same,outcome,[19],inactive
same,Potency,[13],inactive
CC(C)(C)NC[C@H](O)c1ccc(O)cc1Cl,Potency,[14],inactive
same,outcome,[2],inactive
same,Potency,[15],inactive
same,Potency,[3],inactive
same,Potency,[4],inactive
same,Potency,[5],inactive
same,Potency,[6],inactive
same,Potency,[7],inactive
same,Potency,[8],inactive
same,outcome,[9],inactive
same,Potency,[10],inactive
same,Potency,[11],inactive
same,outcome,[16],inactive
same,Potency,[12],inactive
same,outcome,[17],inactive
same,Potency,[18],inactive
same,outcome,[19],inactive
same,outcome,[20],inactive
same,Potency,[13],inactive
Brc1c(Br)c(Br)c(Br)c(Br)c1Br,activation,[1],-0.623% [at 8.47 µM]
same,"activity change, negative = cytotoxicity",[3],"-21% [at 5.95 µM, co-treated with 50 nM rosiglitazone]"
same,activation,[4],-11.1% [at 8.36 µM]
same,"viability change, negative = cytotoxic",[5],-9.94% [at 8.36 µM]
same,"activity change, negative = cytotoxicity",[6],-1.06% [at 5.95 µM]
same,activation,[7],-1.19% [at 5.95 µM]
same,"activity change, negative = cytotoxicity",[8],3.57% [at 5.95 µM]
same,activation,[9],3.14% [at 5.95 µM]
same,"ratio activity, negative = inhibition",[11],-21.8% [at 6.26 µM]
same,"viability change, negative = cytotoxic",[12],26.7% [at 5.95 µM]
same,"activity change, negative = cytotoxicity",[18],-6% [at 5.95 µM]
same,"activity change, negative = cytotoxicity",[13],9.04% [at 5.95 µM]
CC[C@H](O)C(C[C@H](C)N(C)C)(c1ccccc1)c1ccccc1,Potency,[1],inactive
same,outcome,[2],inactive
same,Potency,[3],inactive
same,Potency,[5],inactive
same,Potency,[6],inactive
same,Potency,[7],inactive
same,Potency,[8],inactive
same,outcome,[9],inactive
same,Potency,[10],inactive
same,Potency,[11],inactive
same,outcome,[16],inactive
same,Potency,[12],inactive
same,outcome,[17],inactive
same,outcome,[19],inactive
same,outcome,[20],inactive
same,Potency,[13],inactive
C=CCN1CC[C@]23CCCC[C@H]2[C@H]1Cc1ccc(O)cc13,Potency,[1],inactive
same,outcome,[2],inactive
same,Potency,[3],inactive
same,Potency,[4],inactive
same,Potency,[5],inactive
same,Potency,[6],inactive
same,Potency,[7],inactive
same,Potency,[8],inactive
same,Potency,[10],inactive
same,outcome,[16],inactive
same,Potency,[12],inactive
same,outcome,[17],inactive
same,Potency,[18],inactive
same,outcome,[19],inactive
same,outcome,[20],inactive
same,Potency,[13],inactive
